# Values joined by “and” are separate entries in the source; they are usually repeats but may differ in a detail not shown here. Equal values may be shown once. Inconclusive results are not listed. Entries that show only a call come without a potency. Values without a mark were called inactive. Active and inactive are the calls of the source. The call rests on the fitted dose curve; in most records, active means well fitted curve in the direction sought with a large enough effect; inconclusive means small, poorly fitted or top-dose-only effect, or another doubt; inactive means no such curve, though single readings can be large; an effect the other way counts as inactive or inconclusive.
# Experiments:
# [1] = Viability qHTS for spleen associated tyrosine kinase inhibitor (SYKi) naive MV4-11 cells (AID 1963823); details: MV4-11 AML viability, CellTiter-Glo luminescence, 72 h; series mostly up to 45 µM; further: nearly all actives have a fitted effect of over 40% in size
# Summary of the method: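 Viability of MV4-11 AML cells lacking prior SYK inhibitor exposure is scored by CellTiter-Glo luminescence following 72 hr compound incubation at 37 C, 5% CO2, seeded at 500 cells per well.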
# [2] = Quantitative highthroughput screen to assess conditional lethalithy of NOMO1 cells grown in RPMI1640 with untreated serum (RPMI+s) (AID 1963876); details: NOMO1 AML cells in RPMI+serum, CellTiter-Glo viability, 48 h; series mostly up to 45.8 µM; further: nearly all actives have a fitted effect of over 35% in size
# Summary of the method: (§1)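 Each medium arm—HPLM with 10% dialyzed FBS, or RPMI1640 with 5 mM glucose and 10% untreated or dialyzed FBS—was screened against an 11-point, 3-fold compound titration for 48 h at 37 °C, with CellTiter-Glo luminescence as endpoint.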
# [3] = Quantitative highthroughput screen to assess conditional lethalithy of NOMO1 cells grown in RPMI1640 with dialyzed fetal bovine serum (RPMI+ds) (AID 1963877); details: NOMO1 in RPMI+dialyzed FBS viability, ATP luminescence, 48 h; series mostly up to 45.8 µM; further: nearly all actives have a fitted effect of over 30% in size
# Summary of the method: as §1
# [4] = Quantitative highthroughput screen to assess conditional lethalithy of NOMO1 cells grown in Human Plasma-Like Medium with dialyzed fetal bovine serum (HPLM+ds) (AID 1963878); details: NOMO1 AML cells in HPLM+ds, CellTiter-Glo viability, 48 h; series mostly up to 45.8 µM; further: nearly all actives have a fitted effect of over 35% in size
# Summary of the method: as §1
# [5] = Quantitative highthroughput screen to assess conditional lethalithy of P12 Ichikawa cells grown in RPMI1640 with dialyzed fetal bovine serum (RPMI+ds) (AID 1963880); details: ATP luminescence, 48 h; Potency: P12-Ichikawa viability; series mostly up to 45.8 µM; further: nearly all actives have a fitted effect of over 35% in size
# Summary of the method: as §1
# [6] = Quantitative highthroughput screen to assess conditional lethalithy of P12 Ichikawa cells grown in RPMI1640 with untreated serum (RPMI+s) (AID 1963881); details: ATP luminescence, 48 h; Potency: viability; series mostly up to 45.8 µM; further: nearly all actives have a fitted effect of over 35% in size
# Summary of the method: as §1
# [7] = Quantitative highthroughput screen to assess conditional lethalithy of SEM cells grown in Human Plasma-Like Medium with dialyzed fetal bovine serum (HPLM+ds) (AID 1963882); details: SEM B-ALL cells in HPLM+ds, CellTiter-Glo viability, 48 h; series mostly up to 45.8 µM; further: nearly all actives have a fitted effect of over 35% in size
# Summary of the method: as §1
# [8] = Quantitative highthroughput screen to assess conditional lethalithy of SEM cells grown in RPMI1640 with dialyzed fetal bovine serum (RPMI+ds) (AID 1963884); details: SEM B-ALL cells, RPMI+dialyzed FBS, CellTiter-Glo viability, 48 h; series mostly up to 45.8 µM; further: nearly all actives have a fitted effect of over 35% in size
# Summary of the method: as §1
# [9] = Cellular viability qHTS for adrenocortical cancer (ACC) cell line SW-13 (AID 1963989); details: SW-13 ACC cells viability, CellTiter-Glo, 48 h; activity (max response): stronger effect = lower value; further: nearly all actives have a fitted effect of over 65% in size;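 on activity (max response): cells grown in serum-free medium with ITS supplement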
# Summary of the method: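 Here, serum-free SW-13 cultures were dosed up to 46 uM. Following 48 h, ATP-dependent luminescence (CellTiter-Glo) reported viable cells, and logistic modeling produced IC50 values.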
# [10] = Cellular viability qHTS for adrenocortical cancer (ACC) cell line NCI-H295R (AID 1963990); details: CellTiter-Glo ATP luminescence, 48 h; series mostly up to 46.1 µM; further: nearly all actives have a fitted effect of over 60% in size
# Summary of the method: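 Viability of NCI-H295R after 48 h of treatment (final up to 46 uM) measured through cellular ATP luminescence.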
# [11] = Quantitative highthroughput screen to assess conditional lethalithy of SEM cells grown in RPMI1640 with unreated serum (RPMI+s) (AID 1963883); details: SEM B-ALL cells, CellTiter-Glo viability, 48 h; series mostly up to 45.8 µM; further: nearly all actives have a fitted effect of over 35% in size
# Summary of the method: as §1
# [12] = Quantitative highthroughput screen to assess conditional lethalithy of P12 Ichikawa cells grown in Human Plasma-Like Medium with dialyzed fetal bovine serum (HPLM+ds) (AID 1963879); details: ATP luminescence, 48 h; Potency: viability; series mostly up to 45.8 µM; further: nearly all actives have a fitted effect of over 35% in size
# Summary of the method: as §1
# Potency means the concentration at half of the fitted maximal effect.
SMILES,Potency [1],Potency [2],Potency [3],Potency [4],Potency [5],Potency [6],Potency [7],Potency [8],Potency [9],Potency [10],Potency [11],activity (max response) [9],Potency [12]
COc1ccc(C2Sc3ccccc3N(CCN(C)C)C(=O)C2OC(C)=O)cc1 (stereo not drawn),inactive,inactive,inactive,inactive,inactive,inactive,inactive,inactive,–,–,–,–,–
CC1=C[C@@H]2[C@@H]([C@@H](O)C[C@@]3(C)[C@H]2C[C@@H](C)[C@]3(O)C(=O)CO)[C@@]2(C)Cc3cnn(-c4ccccc4)c3C=C12,731 nM (active),inactive,inactive,–,–,–,0.0372 µM (active),0.0526 µM (active),22.4 µM (active),8.91 µM (active),–,–,–
CC(C)Nc1cc(C(F)(F)F)cc2nc(NC(=O)c3cccnc3)nn12,184 nM (active),1.05 µM (active),0.743 µM (active),–,–,2.35 µM (active),1.32 µM (active),1.18 µM (active),–,–,1.18 µM (active),-12.5%,–
CC(=O)OCCN1C(=O)c2c(C)nc3ccc(S(=O)(=O)N4CCOCC4)cc3c2C1=O,inactive,0.264 µM (active),–,–,3.32 µM (active),–,inactive,inactive,–,inactive,inactive,-3.53%,–
CCc1cc(-c2n[nH]c(C)c2-c2ccc3c(c2)OCCO3)c(O)cc1O,2350 nM (active),9.35 µM (active),–,11.8 µM (active),–,–,–,–,14.1 µM (active),–,–,–,–
N[C@@H](Cc1ccc(O)c(O)c1)C(=O)O,inactive,inactive,inactive,–,inactive,inactive,inactive,inactive,–,inactive,inactive,3.64%,inactive
Cc1ccccc1C(OCCN(C)C)c1ccccc1 (stereo not drawn),inactive,inactive,inactive,–,inactive,inactive,inactive,inactive,–,inactive,inactive,14.3%,inactive
Cc1ccc(NC(=O)c2ccc(CN3CCN(C)CC3)cc2)cc1Nc1nc(-c2cccnc2)cs1,11.6 µM (active) and 14.8 µM (active),inactive,–,0.372 µM (active),–,–,–,–,25.1 µM (active),22.4 µM (active),–,–,–
CC1(C)CCC(C)(C)c2cc(NC(=O)c3ccc(C(=O)O)cc3)ccc21,inactive,–,inactive,–,–,inactive,inactive,inactive,–,inactive,inactive,-9.24%,inactive
C=C(c1ccc(C(=O)O)cc1)c1cc2c(cc1C)C(C)(C)CCC2(C)C,468 nM (active),inactive,–,0.469 µM (active),inactive,–,inactive,inactive,–,inactive,inactive,-0.298% and -6.68%,inactive
CC(C)=CC[C@@H](O)C1=CC(=O)c2c(O)ccc(O)c2C1=O,5250 nM (active),1.66 µM (active),–,–,13.2 µM (active),10.5 µM (active),inactive,–,–,–,–,–,9.35 µM (active)
O=C(NCC1CN(c2ccc(N3CCOCC3=O)cc2)C(=O)O1)c1ccc(Cl)s1 (stereo not drawn),inactive,0.418 µM (active),–,–,–,2.96 µM (active),inactive,inactive,–,inactive,inactive,-21.7% and -9.76%,2.96 µM (active)
CCCCN(CCCC)C(=O)CN1C[C@H](c2ccc3c(c2)OCO3)[C@@H](C(=O)O)[C@@H]1c1ccc(OC)cc1,16600 nM (active),inactive,inactive,–,inactive,–,2.09 µM (active),–,–,inactive,–,-6%,inactive
CS(=O)(=O)c1ccc(C2=C(c3ccccc3)C(=O)OC2)cc1,inactive,inactive,–,–,inactive,inactive,–,10.5 µM (active),–,inactive,16.6 µM (active),-9.09%,inactive
Cc1ccc(NC(=O)C2(c3ccc4c(c3)OC(F)(F)O4)CC2)nc1-c1cccc(C(=O)O)c1,inactive,0.166 µM (active),0.209 µM (active),–,0.187 µM (active),0.148 µM (active),0.0935 µM (active),0.0833 µM (active),–,inactive,0.0743 µM (active),4.62%,0.187 µM (active)
Cc1ccc(S(=O)(=O)OCC(=O)Nc2ccc(C(=O)O)c(O)c2)cc1,inactive,inactive,–,–,–,–,–,–,–,inactive,16.6 µM (active),–,23.5 µM (active)
CCN(Cc1ccncc1)C(=O)C(CO)c1ccccc1 (stereo not drawn),inactive,–,–,–,–,–,–,–,–,–,–,-0.134%,–
CCN(CC)C(=O)/C(C#N)=C/c1cc(O)c(O)c([N+](=O)[O-])c1,inactive,–,–,–,–,–,–,–,–,–,–,3.46%,–

# Reference: PubChem BioAssay (NCATS)
